Structures are written as SMILES. Results filed as inconclusive are left out. Calls of active or inactive are those of the source. Unless noted, no rule for the calls is given here.

As a reminder, the inhibition is the relative decrease from the control value, in per cent.

A short description of test [1]: rapamycin-like changes in RPL19A-GFP expression – cell-based, S. cerevisiae, multiplex flow cytometry, primary screen (AID 1862; in the data active = percent of DMSO control GFP below about 86%;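 also: lower values mimic rapamycin by blocking the RPL19A rise seen in DMSO cells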). As to conditions: S. cerevisiae RPL19A-GFP strain, flow cytometry fluorescence, 3 h; at 10 µM; stronger effect = lower value. In general terms: Flow cytometry measures light scatter and fluorescence of single cells or particles in a stream.
Test [2] in a line: TOR pathway GLN3 branch reporter MEP2-GFP changes – S. cerevisiae, multiplex flow cytometry, primary screen (AID 1867;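 active = GFP response, as percent of the DMSO control, above the screen-wide mean plus 3 SD, about 139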;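 also: median GFP channel fluorescence of barcode-gated MEP2-GFP cells measured by flow cytometry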). As to conditions: S. cerevisiae MEP2-GFP strain, 3 h, at 10 µM, stronger effect = higher value.
The nature of test [3]: TOR pathway RTG branch CIT2 reporter changes – S. cerevisiae, GFP fusion, multiplex flow cytometry, primary screen (AID 1870;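 active = percent response above a set limit, the screen-wide mean plus 3 SD, cut at about 130% in these data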;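 also: barcoded CIT2-GFP strain pooled with four other GFP strains with rapamycin as positive control; median GFP fluorescence per well over plate mean of DMSO wells so 100% = DMSO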). The following applies: S. cerevisiae CIT2-GFP expression, 3 h, at 10 µM, stronger effect = higher value.
A short description of test [4]: TOR pathway LAP4-GFP level changes – S. cerevisiae, multiplex flow cytometry, primary screen (AID 1873;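 active = GFP signal, as percent of the solvent control, above the screen mean plus 3 SD, about 149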). The following applies: S. cerevisiae LAP4-GFP expression, 3 h, at 10 µM, stronger effect = higher value.
A short description of test [5]: yeast AGP1-GFP level changes, GLN3 branch – cell-based, multiplex flow cytometry, S. cerevisiae, primary screen (AID 1887;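 active = GFP signal above the screen-wide mean plus 3 SD, that is over about 124.5% of the solvent control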;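 also: AGP1-GFP fusion strain of S. cerevisiae within a five-strain barcoded multiplex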). The following applies: 3 h, at 10 µM, stronger effect = higher value.
The nature of test [6]: reduced mouse 2C T cell binding to pMHC/ICAM-1 vesicles – MLPCN validation set, flow cytometry, LFA-1/ICAM-1 modulator project, pilot screen (AID 2523;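 active = response below a set limit, under 55% cells CD8-positive and vesicle-bound, and CD8 cells' 90th-percentile brightness under 279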;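 as to vesicle binding response: mean PE anti-B7-1 fluorescence of CD8+ cells relative to row control; 100% = QL9-loaded vesicles with DMSO vehicle in the same plate row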). The following applies: 2C mouse CD8+ T cells, at 7 µM, stronger effect = lower value; double positive events: measured here: CD8+/vesicle+ event percentage.
The target in test [7] is Integrin beta-1 (Homo sapiens) + Integrin alpha-4 (Homo sapiens) (UniProt P13612+P05556). Kind of test: alpha4beta1 integrin LIBS antibody binding reduction – U937 cells, HUTS-21 mAb, flow cytometry, validation set, VLA-4 allosteric modulator project, pilot screen (AID 2674;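 active = inhibition above 50%, about 3 SD of the validation set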;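 also: antibody binding induced by the VLA-4 ligand LDV present at three times its Kd; 0% = LDV ligand with antibody and no compound and 100% = antibody without LDV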). As to conditions: HUTS-21 LIBS mAb binding, at 6.7 µM, stronger effect = higher value.
Sequence of Integrin beta-1 (Homo sapiens) + Integrin alpha-4 (Homo sapiens) (P05556 whole entry, looked up): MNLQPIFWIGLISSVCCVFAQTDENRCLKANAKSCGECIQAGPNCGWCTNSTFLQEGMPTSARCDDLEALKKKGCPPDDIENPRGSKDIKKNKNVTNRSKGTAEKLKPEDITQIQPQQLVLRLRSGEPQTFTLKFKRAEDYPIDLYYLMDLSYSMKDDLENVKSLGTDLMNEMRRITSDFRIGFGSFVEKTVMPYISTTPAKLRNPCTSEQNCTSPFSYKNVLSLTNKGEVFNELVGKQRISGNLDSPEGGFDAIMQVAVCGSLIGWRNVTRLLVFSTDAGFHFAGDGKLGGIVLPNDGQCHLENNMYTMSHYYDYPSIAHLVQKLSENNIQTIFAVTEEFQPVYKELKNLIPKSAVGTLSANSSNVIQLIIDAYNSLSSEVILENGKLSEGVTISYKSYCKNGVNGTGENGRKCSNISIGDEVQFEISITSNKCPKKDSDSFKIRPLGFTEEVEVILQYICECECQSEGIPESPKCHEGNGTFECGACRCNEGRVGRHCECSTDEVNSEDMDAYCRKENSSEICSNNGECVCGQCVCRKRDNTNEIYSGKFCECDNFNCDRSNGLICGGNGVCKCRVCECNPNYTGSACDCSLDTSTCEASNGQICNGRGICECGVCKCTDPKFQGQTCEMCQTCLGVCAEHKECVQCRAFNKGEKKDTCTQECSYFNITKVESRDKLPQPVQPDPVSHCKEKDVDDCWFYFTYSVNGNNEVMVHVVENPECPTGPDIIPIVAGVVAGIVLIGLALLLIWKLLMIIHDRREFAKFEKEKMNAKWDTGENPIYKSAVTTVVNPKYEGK
Sequence of Integrin beta-1 (Homo sapiens) + Integrin alpha-4 (Homo sapiens) (P13612 whole entry, looked up): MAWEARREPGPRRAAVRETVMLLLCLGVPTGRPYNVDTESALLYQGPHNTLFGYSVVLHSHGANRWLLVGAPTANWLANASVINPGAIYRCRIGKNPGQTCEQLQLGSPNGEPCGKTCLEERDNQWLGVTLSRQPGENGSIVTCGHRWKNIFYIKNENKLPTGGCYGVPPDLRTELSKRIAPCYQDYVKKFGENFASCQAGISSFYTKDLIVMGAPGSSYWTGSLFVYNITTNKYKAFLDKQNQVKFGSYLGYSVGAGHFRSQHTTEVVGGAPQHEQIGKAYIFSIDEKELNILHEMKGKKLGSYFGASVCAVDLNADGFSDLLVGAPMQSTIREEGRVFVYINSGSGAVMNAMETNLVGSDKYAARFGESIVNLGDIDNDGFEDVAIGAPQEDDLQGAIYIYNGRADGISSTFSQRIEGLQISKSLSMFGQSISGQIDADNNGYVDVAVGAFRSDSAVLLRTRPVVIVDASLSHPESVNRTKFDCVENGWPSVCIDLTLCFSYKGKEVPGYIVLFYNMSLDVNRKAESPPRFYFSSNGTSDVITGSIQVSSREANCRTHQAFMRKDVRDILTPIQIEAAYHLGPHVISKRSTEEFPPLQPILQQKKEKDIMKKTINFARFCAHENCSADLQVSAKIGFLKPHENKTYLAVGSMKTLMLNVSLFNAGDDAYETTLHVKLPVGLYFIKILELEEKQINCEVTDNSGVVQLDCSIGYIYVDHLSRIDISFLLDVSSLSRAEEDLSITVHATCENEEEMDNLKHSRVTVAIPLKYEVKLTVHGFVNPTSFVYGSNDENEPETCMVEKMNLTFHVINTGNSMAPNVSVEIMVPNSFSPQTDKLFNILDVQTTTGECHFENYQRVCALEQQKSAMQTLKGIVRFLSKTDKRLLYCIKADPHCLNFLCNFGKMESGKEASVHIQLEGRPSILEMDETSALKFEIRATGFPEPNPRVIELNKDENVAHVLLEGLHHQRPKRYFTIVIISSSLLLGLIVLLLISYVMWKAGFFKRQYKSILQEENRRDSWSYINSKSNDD
Test [8] in a line: calorie-restriction mimetic ROS inhibitors, yeast – validation compound set, pilot screen (AID 2706;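 active = superoxide response below 65% of plate, a cut near 3 SD across the whole screen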;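 also: yeast exposed to compound for one week at 30 degrees C before staining; 100% = mean of all compound wells on the same plate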). The following applies: S. cerevisiae aging, superoxide DHE fluorescence; at 10 µM; stronger effect = lower value.
Test [9] addresses Beta-adrenergic receptor kinase 1 (Homo sapiens) (UniProt P25098). The experiment in a line: GRK2 binders displacing RNA aptamer, biochemical, validation, human GRK2, bead flow cytometry (AID 488806;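 active = aptamer binding inhibition above 30%, about 3 SD of noise from non-fluorescent compounds; inactive = inhibition at or below 30%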). As to conditions: bead-bound GRK2, FAM-aptamer displacement, at 10 µM, stronger effect = higher value.
The target of test [10] is Beta-2 adrenergic receptor (Homo sapiens) (UniProt P07550). The experiment in a line: agonist-induced loss of surface beta2AR – cell-based, FAP fluorogen, flow cytometry, validation set, pilot screen (AID 504459;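 active = percent response above 42, roughly 3 SD of non-fluorescent test compounds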;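 also: agonist-driven loss of surface beta2AR via internalization measured by FAP dye flow cytometry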). As to conditions: Am2.2-beta2AR cells, at 10 µM, stronger effect = higher value.
Sequence of Beta-2 adrenergic receptor (Homo sapiens) (P07550 whole entry, looked up): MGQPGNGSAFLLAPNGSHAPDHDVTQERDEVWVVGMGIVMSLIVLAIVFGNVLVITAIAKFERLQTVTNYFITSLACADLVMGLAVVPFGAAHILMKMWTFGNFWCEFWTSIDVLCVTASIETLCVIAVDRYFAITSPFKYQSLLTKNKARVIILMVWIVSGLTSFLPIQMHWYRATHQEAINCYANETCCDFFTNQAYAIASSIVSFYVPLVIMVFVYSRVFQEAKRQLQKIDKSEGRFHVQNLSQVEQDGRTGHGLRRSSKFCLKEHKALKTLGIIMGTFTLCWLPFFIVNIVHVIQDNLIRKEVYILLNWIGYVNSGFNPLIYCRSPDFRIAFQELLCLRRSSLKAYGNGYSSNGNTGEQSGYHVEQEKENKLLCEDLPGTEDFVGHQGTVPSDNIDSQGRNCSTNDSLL
Test [11] addresses AP-2 complex subunit beta (Homo sapiens) (UniProt P63010). The experiment in a line: beta-arrestin/AP2 interaction blockers – biochemical, validation set, GST-AP2 beads, flow cytometry, pilot screen (AID 504541;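 active = inhibition above 54%, about 3 SD of non-fluorescent compounds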;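 also: AP2 carries R879A mutation and is captured from E. coli lysate; bead-bound FITC arrestin peptide fluorescence measuring arrestin peptide binding to AP2; 0% = DMSO wells and 100% = excess unlabeled arrestin peptide control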). The following applies: FITC arrestin peptide, at 10 µM, stronger effect = higher value.
A short description of test [12]: cytosolic pH regulators acting via V-ATPase – S. cerevisiae, pHLuorin, HTS validation (AID 504600; in the data active = response above about 15%;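 also: plate controls were DMSO for no effect and reference compound for full effect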). The following applies: V-ATPase proton transport, at 10 µM, stronger effect = higher value.
Test [13] has as its system anti-desmoglein-3 scFv antibody binding to human DSG3. Kind of test: blockers of pathogenic pemphigus antibody–desmoglein-3 binding – biochemical, validation compound set, bead-based, flow cytometry, pilot screen (AID 588368;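 active = binding below the plate cutoff, the plate median minus 3 SD, with a reading above zero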;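 also: signal is the median channel fluorescence of bead-bound GFP antibody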). The following applies: Protein G beads, DSG3-Fc, scFv-GFP binding, at 10 µM, stronger effect = lower value.
For test [14], the system named is Botulinum neurotoxin type F light chain protease (Clostridium botulinum). The experiment in a line: Clostridium botulinum type F light chain protease inhibitors, microsphere substrate cleavage, validation (AID 588459). The following applies: multiplex microsphere protease substrate cleavage assay, flow cytometry; at 10 µM; stronger effect = higher value.
Test [15] concerns the target Botulinum neurotoxin type A (Clostridium botulinum) (UniProt P0DPI0). Kind of test: BoNT/A light chain protease inhibitors, biochemical, multiplex microsphere flow cytometry, validation set (AID 588460). As to conditions: at 10 µM, stronger effect = higher value.
Test [16] addresses Lethal factor (Bacillus anthracis) (UniProt P15917). Kind of test: Bacillus anthracis lethal factor inhibition, microsphere flow cytometry protease assay, validation at 10 µM (AID 588461). As to conditions: multiplex microsphere protease cleavage assay, stronger effect = higher value.
Test [17] can be described thus: Nile Red efflux blockade in pump-expressing yeast – validation compound set, multiplex, phenotypic, pilot screen (AID 588506;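 active = efflux inhibition above 0.42, the validation set average plus 4 SD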;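 also: Nile Red retained in cells so higher fluorescence means more efflux inhibition; 0 = negative control wells and 1 = enniatin B 25 µM full block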). As to conditions: S. cerevisiae pump-expressing triplex, Nile Red efflux flow cytometry; at 10 µM; stronger effect = higher value.
For test [18], the target named is ATP-binding cassette sub-family B member 6 (Homo sapiens) (UniProt Q9NP58). The experiment in a line: blockers of ABCB6-driven porphyrin uptake – K562-ABCB6 cells, flow cytometry, validation set, pilot screen (AID 588550;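 active = inhibition above the screen-wide mean plus 3 SD, about 51%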;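 also: 0% = DMSO wells and 100% = benzethonium chloride 70 µM positive control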). As to conditions: K562-ABCB6 porphyrin accumulation, 1 h, at 10 µM, stronger effect = higher value.
Test [19] in a line: AML differentiation inducers, ER-HoxA9 marrow cells – cell-based, GFP/MAC1 double positive, flow cytometry, validation set, primary screen (AID 588685;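 active = differentiation response of at least 50%, scaled between solvent and reference control, from cells with both markers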;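 also: compound exposure lasts four days before antibody staining and flow analysis; 0% = DMSO wells and 100% = 5 µM fulvestrant positive control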). The following applies: stronger effect = higher value.

Sequence of AP-2 complex subunit beta (Homo sapiens) (P63010 whole entry, looked up, one chain of several): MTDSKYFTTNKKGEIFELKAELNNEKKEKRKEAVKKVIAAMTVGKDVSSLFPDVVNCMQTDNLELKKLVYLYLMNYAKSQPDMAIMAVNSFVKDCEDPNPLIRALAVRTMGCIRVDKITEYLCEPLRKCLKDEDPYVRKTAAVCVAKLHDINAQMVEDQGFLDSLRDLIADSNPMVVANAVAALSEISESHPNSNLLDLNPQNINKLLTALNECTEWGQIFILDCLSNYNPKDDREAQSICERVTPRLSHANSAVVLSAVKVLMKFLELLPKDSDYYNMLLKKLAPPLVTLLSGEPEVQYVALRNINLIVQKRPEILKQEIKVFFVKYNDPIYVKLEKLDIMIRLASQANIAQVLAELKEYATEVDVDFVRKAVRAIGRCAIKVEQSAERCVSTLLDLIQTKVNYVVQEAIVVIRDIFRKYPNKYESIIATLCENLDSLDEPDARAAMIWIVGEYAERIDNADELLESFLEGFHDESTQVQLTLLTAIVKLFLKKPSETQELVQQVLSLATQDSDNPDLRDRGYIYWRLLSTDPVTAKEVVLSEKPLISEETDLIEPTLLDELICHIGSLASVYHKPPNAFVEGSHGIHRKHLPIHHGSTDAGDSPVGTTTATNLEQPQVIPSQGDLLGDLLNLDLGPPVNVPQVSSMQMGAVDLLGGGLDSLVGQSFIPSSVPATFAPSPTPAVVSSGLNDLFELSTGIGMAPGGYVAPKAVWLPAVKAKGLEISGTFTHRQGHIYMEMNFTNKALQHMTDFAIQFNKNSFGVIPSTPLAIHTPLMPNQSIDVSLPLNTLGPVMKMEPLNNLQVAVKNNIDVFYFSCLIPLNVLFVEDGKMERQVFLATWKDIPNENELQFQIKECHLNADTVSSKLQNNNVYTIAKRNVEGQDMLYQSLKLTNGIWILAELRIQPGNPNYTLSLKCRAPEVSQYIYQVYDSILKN
Sequence of Beta-adrenergic receptor kinase 1 (Homo sapiens) (P25098 whole entry, looked up): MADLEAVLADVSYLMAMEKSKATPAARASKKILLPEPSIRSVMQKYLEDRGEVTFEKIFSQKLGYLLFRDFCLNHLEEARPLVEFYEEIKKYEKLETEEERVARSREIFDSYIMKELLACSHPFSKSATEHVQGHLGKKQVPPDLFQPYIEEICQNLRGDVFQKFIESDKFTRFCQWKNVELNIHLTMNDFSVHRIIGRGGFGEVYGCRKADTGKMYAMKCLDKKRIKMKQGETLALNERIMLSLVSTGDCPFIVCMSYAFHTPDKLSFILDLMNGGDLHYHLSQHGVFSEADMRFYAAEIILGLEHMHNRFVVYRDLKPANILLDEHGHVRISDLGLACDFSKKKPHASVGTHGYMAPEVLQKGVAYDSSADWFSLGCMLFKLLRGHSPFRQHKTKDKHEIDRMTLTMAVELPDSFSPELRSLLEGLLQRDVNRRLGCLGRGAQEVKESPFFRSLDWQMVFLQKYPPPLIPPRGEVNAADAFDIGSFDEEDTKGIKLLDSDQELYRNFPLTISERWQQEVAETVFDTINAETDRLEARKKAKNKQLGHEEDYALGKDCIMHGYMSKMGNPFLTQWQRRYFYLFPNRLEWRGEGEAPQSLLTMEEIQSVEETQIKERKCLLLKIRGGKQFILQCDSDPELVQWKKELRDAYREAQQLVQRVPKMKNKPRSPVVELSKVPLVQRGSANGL
Sequence of Lethal factor (Bacillus anthracis) (P15917 whole entry, looked up): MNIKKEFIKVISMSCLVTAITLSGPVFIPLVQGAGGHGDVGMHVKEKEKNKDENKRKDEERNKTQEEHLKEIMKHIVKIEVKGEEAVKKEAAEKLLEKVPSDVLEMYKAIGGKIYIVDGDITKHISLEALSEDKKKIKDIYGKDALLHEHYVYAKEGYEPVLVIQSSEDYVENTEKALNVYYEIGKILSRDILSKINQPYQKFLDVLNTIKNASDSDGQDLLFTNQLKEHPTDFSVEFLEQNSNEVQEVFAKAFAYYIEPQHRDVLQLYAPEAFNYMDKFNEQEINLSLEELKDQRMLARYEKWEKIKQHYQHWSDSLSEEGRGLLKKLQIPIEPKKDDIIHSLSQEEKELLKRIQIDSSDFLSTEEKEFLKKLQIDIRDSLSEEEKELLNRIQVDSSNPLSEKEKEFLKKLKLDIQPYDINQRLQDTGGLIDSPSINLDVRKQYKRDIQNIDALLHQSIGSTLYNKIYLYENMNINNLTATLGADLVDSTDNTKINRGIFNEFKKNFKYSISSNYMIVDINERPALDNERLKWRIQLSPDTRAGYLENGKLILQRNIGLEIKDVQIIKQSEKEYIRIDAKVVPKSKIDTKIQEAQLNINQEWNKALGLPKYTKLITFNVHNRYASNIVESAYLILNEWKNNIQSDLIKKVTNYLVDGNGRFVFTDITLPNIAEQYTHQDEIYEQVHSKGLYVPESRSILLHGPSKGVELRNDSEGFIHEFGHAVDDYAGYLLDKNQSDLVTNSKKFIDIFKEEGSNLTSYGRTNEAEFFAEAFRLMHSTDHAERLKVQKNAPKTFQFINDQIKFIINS

Take `CC(=O)OC1C2CCC1C(N1CCCC1)CC2` (stereo not given): the percent of DMSO control GFP in test [1] was 98.7% (inactive). Moreover, the GFP response vs DMSO is 106% (inactive) in [2] and 104% (inactive) in [4]. In addition, in test [3], the percent response of DMSO control was 97.7% (inactive). The GFP response, % of DMSO in test [5] is 115% (inactive). Further, in test [6], the double positive events worked out at 67.3%. Also, in test [6], the vesicle binding response was 162% (inactive). Also, the inhibition in test [7] was 9.1% (inactive); in test [11], -16% (inactive); in test [14] it was -2.3% (inactive); in test [15] it was -0.8% (inactive); in [16] it was -5.2% (inactive); in test [18] it was 3% (inactive). For the same compound, the superoxide response (% of plate) in [8] was 91.4% (inactive). Further, the aptamer binding inhibition in [9] was 0% (inactive). Further, the response is -10.9% (inactive) in [10] and -1.91% (inactive) in [12]. Besides, the binding (% of control) in [13] is 103% (inactive). The efflux inhibition (fraction of control) in test [17] was -0.04 (inactive). In test [19], the differentiation response is -12.9% (inactive).

As to `Cc1cc2c(C(C)C)c(O)c(O)c(C=O)c2c(O)c1-c1c(C)cc2c(C(C)C)c(O)c(O)c(C=O)c2c1O`, the percent of DMSO control GFP in [1] was 107% (inactive). The GFP response vs DMSO in test [2] was 103% (inactive); in test [4], 130% (inactive). Also, the percent response of DMSO control in test [3] was 97% (inactive). The GFP response, % of DMSO in [5] was 112% (inactive). Besides, the double positive events in [6] came to 63.4%. The vesicle binding response in test [6] was 161% (inactive). Further, the inhibition in test [7] is 11.7% (inactive); in test [11], 14% (inactive); in [14], 2.6% (inactive); in test [15] it was 0.9% (inactive); in test [16], -7.5% (inactive); in test [18] it was -3% (inactive). In test [8], the superoxide response (% of plate) was 119% (inactive). In addition, the aptamer binding inhibition in test [9] was 5% (inactive). Further, the response is -1.41% (inactive) in test [10] and 1.35% (inactive) in test [12]. In addition, in test [13], the binding (% of control) is 64.8% (active). The efflux inhibition (fraction of control) in test [17] is 0.25 (inactive). Further, the differentiation response in test [19] is 16.7% (inactive).

For the compound `Cn1c(O)c(C=NCCc2c[nH]c3ccccc23)c(=O)n(C)c1=O`, in test [1], the percent of DMSO control GFP was 100% (inactive). Also, the results for the GFP response vs DMSO in test [2] and in test [4] were 111% (inactive) and 120% (inactive), respectively. Besides, the percent response of DMSO control in [3] was 97.7% (inactive). Also, in [5], the GFP response, % of DMSO is 110% (inactive). In addition, in [6], the double positive events came out at 76.2%. Also, in test [6], the vesicle binding response is 17400% (inactive). Moreover, the inhibition is 5.03% (inactive) in test [7]; -3.21% (inactive) in [11]; -1.3% (inactive) in test [14]; 1.4% (inactive) in test [15]; -1.6% (inactive) in test [16]; 6% (inactive) in [18]. The superoxide response (% of plate) in test [8] was 106% (inactive). Moreover, in test [9], the aptamer binding inhibition was 5% (inactive). In addition, the results for the response in [10] and in test [12] were -8.95% (inactive) and 3.13% (inactive), respectively. The binding (% of control) in test [13] is 96.8% (inactive). For the same compound, in [17], the efflux inhibition (fraction of control) was -0.06 (inactive). The differentiation response in test [19] is -23.2% (inactive).

Turning to `O=c1cccc2n1C[C@H]1C[C@@H]2CN2CCCC[C@@H]12`, the percent of DMSO control GFP in [1] was 97.6% (inactive). For the same compound, the values for the GFP response vs DMSO in test [2] and in [4] were 111% (inactive) and 118% (inactive), respectively. For the same compound, the percent response of DMSO control in [3] was 94.8% (inactive). Besides, the GFP response, % of DMSO in test [5] is 98.1% (inactive). For the same compound, in test [6], the double positive events was determined as 61.7%. In addition, the vesicle binding response in test [6] was 124% (inactive). Also, the inhibition was -9.98% (inactive) in test [7]; -2.4% (inactive) in [11]; -0.6% (inactive) in test [14]; -0.2% (inactive) in [15]; -7.3% (inactive) in test [16]; 4% (inactive) in test [18]. The superoxide response (% of plate) in test [8] is 100% (inactive). Further, the aptamer binding inhibition in test [9] was -2% (inactive). Also, the response in [10] was 2.05% (inactive); in [12], -3.47% (inactive). Further, the binding (% of control) in test [13] is 101% (inactive). Further, in test [17], the efflux inhibition (fraction of control) is -0.03 (inactive). For the same compound, the differentiation response in test [19] was -24.8% (inactive).

The values are drawn from PubChem BioAssay.
